# LGR2 antag: inhibitors of bursicon-induced LGR2 CRE-luciferase signal, primary screen, cell-based, HEK293, CRE-luciferase reporter, bursicon stimulation; AID 720647, 2013; hit rate 0.35% among 380,000; inhibition, % at 9.99 µM; bursicon-stimulated, 4 h; Drosophila bursicon receptor LGR2 (rickets);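 active = drop in luminescence signal, shown as inhibition above about 50% in the replicate tests, limit read from the data, passing the limit was not always enough; inconclusive = probably only some replicates passing the limit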;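 also: agonist challenge used bursicon conditioned medium at about half maximal strength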
# LMP1 NFkB inh: EBV LMP1-driven NF-kappaB luciferase reporter inhibitors, primary screen, cell-based, luminescence, single point | LMP1-induced NF-kappaB luciferase reporter cells | inhibition, % at 12.5 µM | hit rate 0.69% among 350,000 | AID 504558, 2011; in the data active = inhibition above about 41%; inconclusive = no clear call, values can overlap the other calls;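 also: 0% = neutral control wells and 100% = reference inhibitor control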
# PGC1a acetyl inh: inhibitors of PGC1a acetylation signal, primary screen, cell-based, U2OS, AlphaScreen, inhibitor mode | AlphaScreen anti-acetyl-lysine; with virally co-expressed GCN5 acetyltransferase | inhibition, % at 15.6 µM | hit rate 0.17% among 350,000 | AID 651687, 2012;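 active = every replicate shows inhibition of at least 40%; inconclusive = mean inhibition at least 40% but some replicate below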;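 also: 0% = neutral control wells and 100% = positive control wells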
# EWS-Fli block: EWS/Fli-driven NR0B1 reporter inhibitors, primary screen, A673 cells, NR0B1 luciferase, luminescence, MLPCN library; viability-normalised; inhibition, % at 12.6 µM; hit rate 0.67% among 350,000; AID 651661, 2012;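 active = mean inhibition of at least 50% after viability correction, with every replicate also passing that limit; inconclusive = mean reaches 50% but only one of two replicates passes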;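 also: firefly luciferase signal divided by Alamar Blue viability fluorescence both relative to DMSO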
# PAX8 reporter: inhibitors of PAX8-driven TPO luciferase reporter, primary screen, RMG-I cells, single concentration; AID 652154, 2013; SteadyGlo, 24 h; hit rate 1.2% among 360,000; inhibition, % at 12.6 µM;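 active = mean replicate inhibition at least 60% with every replicate also reaching 60%; inconclusive = only one of the two criteria is met; inactive = mean below 60% and not all replicates reaching 60%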;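 also: luciferase light reporting Pax8 driven TPO promoter activity; plate controls were median of neutral control wells for no effect and mitoxantrone controls for full effect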
# TRPM1 prom inh: inhibitors of MITF-dependent TRPM1 promoter reporter, primary screen, cell-based, SK-MEL-5, single point, luciferase; inhibition, % at 12.5 µM; AID 488899, 2010; SK-MEL-5 TRPM1 promoter luciferase, 24 h; hit rate 0.83% among 330,000;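 active = mean inhibition across replicates of 60% or more, whatever share of single replicates reaches that level; inconclusive = some that reach 60%, reason not given; inactive = mean inhibition across replicates below 60%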
# The depositor's hits bear a star; ? = inconclusive; nt = not tested or not shown. Only some compounds are listed: those with a hit (about 2.2% of all), similar ones and a draw of the others.
SMILES,LGR2 antag,LMP1 NFkB inh,PGC1a acetyl inh,EWS-Fli block,PAX8 reporter,TRPM1 prom inh
Fc1ccc(/C=N/NC(=S)Nc2ccc(Cl)cc2Cl)cc1,-1,-3,-9,53*,-1,11
O=C(Cc1ccncc1)NCC[C@@H]1CC[C@@H](NC(=O)Nc2ccc(Cl)cc2)[C@@H](CO)O1,2,nt,0,-4,7,nt
Cc1ccc(/C=C2\SC(=S)N(CCCC(=O)NC3CCCC3)C2=O)cc1,-5,55*,nt,nt,25,76*
Cc1cccc(Cn2cc(SCC(=O)Nc3nccs3)c3ccccc32)c1,-13,82*,0,-71,-8,-66
Cc1cc(C2=NNC(=NC3CC3)SC2)c(C)n1-c1ccccc1F,95*,78*,nt,94*,102*,99*
CCO[C@H]1OC(C(=O)NCc2nc3ccccc3[nH]2)=C[C@@H](c2ccccc2)[C@@H]1CCCO,14,-4,nt,4,-16,0
C[C@H](CO)N1C[C@H](C)[C@@H](CN(C)C(=O)Nc2ccc3c(c2)OCO3)Oc2ccc(NC(=O)Nc3ccccc3)cc2C1=O,10,nt,2,-5,nt,nt
O=C(CNS(=O)(=O)c1c(Cl)cccc1Cl)OCC(=O)c1ccc[nH]1,-4,-7,6,-3,75*,5
COc1cccc(C(=O)Nc2ccc3c(c2)C(=O)N(C)C[C@H](OC)[C@H](C)CN(C)[C@@H](C)CO3)c1,-6,nt,1,-6,nt,nt
Cc1cccc(COc2ccc(/C=C3/C(=O)N(C)C(=S)N3C)cc2)c1,-4,-8,71*,-6,-1,-7
C[C@@H]1CCCCO[C@H](CN(C)C(=O)Nc2ccc(C(F)(F)F)cc2)[C@H](C)CN([C@@H](C)CO)C(=O)c2cc(NC(=O)Nc3ccc(C(F)(F)F)cc3)ccc2O1,11,nt,9,-14,-1,nt
O=C(/C(=C/c1ccc(Cl)cc1)c1nc2ccccc2[nH]1)c1ccccc1,nt,86*,-17,nt,nt,84*
O=C1CCCN1CCCNCCCn1cnc2c(OCc3ccccc3)ncnc21,-9,3,6,4,8,4
O=C(Nc1cccc(NC(=O)c2ccccc2Cl)c1)c1ccc([N+](=O)[O-])o1,12,-77,nt,38,98*,77*
O=C(Nc1ccc(Cl)c(Cl)c1)Nc1nccs1,-53,66*,-1,38,-56,-5
Cc1noc(C)c1NC(=O)Nc1ccc2c(c1)C(=O)N([C@H](C)CO)C[C@@H](C)[C@H](CN(C)C(=O)Nc1ccc(F)cc1)O2,-23,nt,-10,-9,-4,nt
O=C(CN1CCN(S(=O)(=O)c2cc(C(F)(F)F)ccc2Cl)CC1)N1CCc2ccccc2C1,-9,-2,2,4,6,6
COc1cccc(S(=O)(=O)Nc2ccc3c(c2)OC[C@@H](C)NC[C@H](C)[C@H](OC)CN(C)C3=O)c1,20,nt,-4,-4,nt,nt
COc1ccc(-[n+]2c(C)cc(/C=C3\Sc4ccccc4N3C)cc2C)cc1,-1,-7,nt,37,80*,101*
COc1ccc(CN(C)C[C@@H]2OCCCC[C@@H](C)Oc3ccc(NC(=O)Nc4ccc(C(F)(F)F)cc4)cc3C(=O)N([C@@H](C)CO)C[C@H]2C)cc1,nt,nt,-24,71*,98*,nt
COc1cc2nc(C3CCC3)nc(N3CCN(c4ccccc4OC)CC3)c2cc1OC,20,14,nt,11,89*,9
C[C@H](CO)N1C[C@H](C)[C@@H](CN(C)S(=O)(=O)c2cccs2)OCCCC[C@H](C)Oc2ccc(NS(=O)(=O)c3ccc(Cl)cc3)cc2C1=O,8,nt,3,5,100*,nt
CCN(CC)S(=O)(=O)c1ccc(N/N=C/c2ccc(O)cc2O)nc1,43,57*,nt,nt,72*,50
C[C@@H]1CCCCO[C@H](CN(C)Cc2ccc(C(F)(F)F)cc2)[C@@H](C)CN([C@H](C)CO)C(=O)c2cc(NS(=O)(=O)c3ccccc3)ccc2O1,28,nt,1,5,13,nt
C[C@@H]1CN([C@@H](C)CO)C(=O)c2cc(NC(=O)Nc3ccc(C(F)(F)F)cc3)ccc2O[C@@H]1CN(C)Cc1ccc(C(=O)Nc2ccccc2N)cc1,6,nt,16,39,nt,nt
SMILES,LGR2 antag,LMP1 NFkB inh,PGC1a acetyl inh,EWS-Fli block,PAX8 reporter,TRPM1 prom inh
COc1ccccc1-c1ccc2c(c1)[C@H]1[C@H](CCN1C(=O)C1CCCC1)[C@H](CO)N2,nt,nt,nt,-4,nt,nt
CO[C@@H]1CN(C)C(=O)c2ccc(NC(C)=O)cc2OC[C@H](C)N(C(=O)Cc2ccccn2)C[C@H]1C,3,nt,5,2,nt,nt
O=C(Nc1nc2c(s1)COc1ccccc1-2)c1cccs1,8,-165,0,-19,8,nt
C[C@@H]1CN([C@H](C)CO)S(=O)(=O)c2ccc(C#Cc3ccc(F)cc3)cc2O[C@H]1CN(C)C(=O)NC1CCCCC1,30,nt,5,1,98*,nt
Clc1ccc2nc(-c3ccccc3)cn2c1,34,-3,5,14,-11,4
Cc1nc(-c2ccc(C(=O)Nc3cccc(F)c3)cc2)cs1,60*,-3,-3,31,19,-3
C#CCOCCOCCOCCNc1nc(N2CCN(C(=O)CCCCCCCCCCNC(=O)Cn3cc(CCCCCN)nn3)CC2)nc(N2CCN(C(=O)CCCCCCCCCCNC(=O)[C@H]([C@@H](C)CC)n3cc(CCCCCN)nn3)CC2)n1,nt,-1,-19,nt,nt,97*
Cc1ccc(S(=O)(=O)N(C)C[C@@H]2Oc3ccc(NC(=O)Cn4cnnn4)cc3C(=O)N([C@H](C)CO)C[C@@H]2C)cc1,-14,nt,-10,-10,nt,nt
COc1ccc(Cn2c(O)c(C=Nc3ccccc3C(=O)O)c3ccccc3c2=O)cc1,20,44*,8,-21,7,16
O=C(NCC1CCCCC1)C1(CC2CC(c3cccc(Br)c3)=NO2)CCNCC1 (configuration not stated),7,-2,nt,14,4,65*
Cc1ccc([N+](=O)[O-])cc1NC(=O)c1ccc2c(c1)OCO2,-10,3,nt,-12,19,2
CCCCC(=NCCc1c(C)[nH]c2ccc(OC)cc12)C1=C(O)CC(c2ccccc2)CC1=O (configuration not stated),27,17,13,55*,54,25
O=C(NC1CCCCC1)c1csnn1,8,89*,nt,-7,0,3
CN(C)CCC(=O)N1C/C(=C/c2ccccc2)C(=O)/C(=C\c2ccccc2)C1,102*,87*,37,80*,nt,101*
O=C(C1CCCC1)N1CC2(C1)[C@H](c1ccccc1)[C@@H](CO)N2Cc1cncnc1,-3,nt,6,-3,-18,nt
O=C(N/N=C/c1ccc([N+](=O)[O-])s1)C(O)c1ccccc1 (configuration not stated),-1,-5,nt,36,48,69*
Cc1cc(C)c2sc(N(CCCN(C)C)C(=O)c3ccc(S(=O)(=O)N4CCCc5ccccc54)cc3)nc2c1,8,3,-45,32,18,83*
